Experiment in all cases: NCI-60 one-dose screen, 48 h (100 = growth as untreated, 0 = no growth, -100 = all killed)
Assay [1] concerns NCI-H23 lung. The conditions noted are these: 10 µM unless noted.
For assay [2], the system named is NCI-H226 lung. To be noted: 10 µM unless noted.
The subject of assay [3] is HOP-62 NSCLC. The conditions noted are these: 10 µM unless noted.
Assay [4] relates to NCI-H460 lung. To be noted: 10 µM unless noted.
In assay [5] the test system is HOP-92 NSCLC. To be noted: 10 µM unless noted.
The test system of assay [6] is 786-0 renal. To be noted: 10 µM unless noted.
Assay [7] has as its system COLO 205 colon. The conditions noted are these: 10 µM unless noted.
Assay [8] has as its system NCI-H522 lung. To be noted: 10 µM.
The subject of assay [9] is A549/ATCC NSCLC. To be noted: 10 µM unless noted.
Assay [10] concerns NCI-H322M lung. The conditions noted are these: 10 µM unless noted.

SMILES strings stand for the structures. This is part of a sample that, as a whole, favours compounds with a hit. Of some 83,000 tested, about 20% had one in any assay.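 Compound tested at a single concentration for 48 hours in 96-well plates; a percent growth value below 10 was scored as active.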 Values without a mark were called inactive. The source made the active and inactive calls.

30 molecules from PubChem BioAssay (NCI) can be followed below.

For the molecule `O=[N+]([O-])c1cc([N+](=O)[O-])c(N2CCCC2)cc1NN=C(c1ccc(O)cc1)c1ccc(O)cc1`, the growth in [1] was 9.44% (active); in assay [2] it was 94.8%; in assay [3], 23.3%; in assay [4], 9.13% (active); in assay [5] it was 87.7%; in assay [6] it was 0.661% (active). For the same molecule, the growth in [7] is 30.6%.

Turning to `C[C@H]1O[C@@H](O[C@H]2[C@@H](O)C[C@H](O[C@H]3[C@@H](O)C[C@H](O[C@H]4CC[C@]5(C)C6C[C@@H](O)[C@]7(C)[C@@H](C8=CC(=O)OC8)CC[C@]7(O)C6CC[C@@H]5C4)O[C@@H]3C)O[C@@H]2C)C[C@H](O)[C@@H]1O` (stereo partly drawn), the growth in assay [1] is -54.9% (active); in assay [2], -100% (active); in assay [3], -100% (active); in assay [4] it was -95.1% (active); in assay [5], -26% (active); in assay [8], -83.9% (active). Also, the growth in [6] was -91.7% (active); in assay [7], -85.9% (active).

For the molecule `COc1cc(/C(Cl)=C/C=C/C(=O)c2c(C)[n+]([O-])c3ccc(Cl)cc3[n+]2[O-])cc(OC)c1OC`, the growth is 63.7% in [1]; 54.3% in [2]; 7.24% (active) in assay [3]; 56.6% in assay [4]; 68.8% in [5]; -33.4% (active) in assay [8]. The figures for the growth in assay [6] and in [7] were 35.1% and -14.8% (active), respectively.

Take `Cc1ccc(-c2csc(N)n2)cc1`: the growth is 102% in assay [1]; 97.4% in [2]; 102% in assay [4]; 70.7% in [5]; 98.8% in assay [8]; 98.3% in assay [6]. The growth in [7] was 115%.

For `CNCCCn1c2c(c3ccc(F)cc3c1=O)C(=O)c1cc(OC)cnc1-2`, the growth in assay [1] was -41.5% (active); in [2], -61.2% (active); in [3], -30% (active); in assay [4] it was -37.6% (active); in [5], -12.4% (active); in assay [9] it was -71.2% (active). Besides, the growth was -38.3% (active) in assay [6] and -33.1% (active) in assay [7].

`CCOC1Oc2ccccc2C(=O)/C1=N/c1nccs1` (stereo not drawn): the growth was 95.2% in assay [1]; 84% in [2]; 92.7% in [3]; 106% in assay [4]; -23.6% (active) in assay [5]; 111% in assay [9]. The results for the growth in assay [6] and in assay [7] were 100% and 95.1%, respectively.

`C/C(=C\CCc1ccoc1)CC/C=C(\C)CCCN1CCOCC1`: the growth in [1] is 46.2%; in assay [2], 70.6%; in assay [3], 69.1%; in [4], 54.3%; in [5] it was 57.4%; in assay [9], 63.6%. Also, the growth was 69.4% in [6] and 40.9% in assay [7].

With `CCNCCCn1c2c(c3ccc(F)cc3c1=O)C(=O)c1cc(OC)cnc1-2`, the growth in assay [1] is -40.4% (active); in [2], -59.1% (active); in assay [3] it was -29% (active); in assay [4], -27.1% (active); in assay [5], -15.5% (active); in assay [9] it was -62.6% (active). Moreover, the growth in assay [6] is -38.4% (active); in assay [7] it was -32% (active).

`COc1ccc(NS(=O)(=O)N2CCCCC2)cc1`: the growth in assay [1] was 106%; in assay [2], 96.2%; in [3], 107%; in assay [4], 113%; in [5], 84.6%; in assay [9], 108%. Moreover, the results for the growth in assay [6] and in assay [7] were 109% and 105%, respectively.

With `N#Cc1c(-c2ccccc2)cc(-c2ccccc2)n(CCCC(=O)O)c1=O`, the growth is 91.3% in assay [1]; 101% in assay [2]; 95.3% in assay [10]; 119% in assay [5]; 92% in [9]; 99.6% in assay [6]. Besides, in assay [7], the growth was 109%.

Take `COc1cc(/C=N/NC(=O)c2ccc(C(F)(F)F)nc2Nc2ccc(Cl)cc2C)ccc1O`: the growth in assay [2] is 39.6%; in assay [10], 25.5%; in assay [4], 24.5%; in [5] it was 40%; in [8] it was 44.6%; in assay [6], 4.66% (active). The growth in assay [7] was 51.8%.

Turning to `O=C(NN1C(=O)c2cc(C(=O)O)c(C(=O)O)cc2C1=O)c1ccncc1`, the growth is 95% in [2]; 102% in assay [10]; 99.3% in assay [3]; 111% in [4]; 4.14% (active) in [5]; 119% in assay [9]. Moreover, the growth in assay [6] was 107%; in assay [7], 105%.

Turning to `CC(C)=CCCC(C)c1ccc(C)c2c1OCN(CC1CCNCC1)C2` (stereo not drawn), the growth in assay [2] was 103%; in [10] it was 99.1%; in assay [3], 95.4%; in [4] it was 24.6%; in [5] it was 12.3%; in assay [9] it was 54.1%. Moreover, the growth was -60.1% (active) in assay [6] and 75.9% in assay [7].

Take `CC[C@@H](C)/C=C(C)/C=C/C(=O)c1c(O)c(-c2ccc(O)cc2)cn(OC2CC(=O)CCC(C)OC(=O)CC2O)c1=O` (stereo partly drawn): the growth was 15.8% in assay [2]; 5.13% (active) in assay [10]; 7.07% (active) in [3]; -19.6% (active) in assay [4]; 57.7% in assay [5]; 17.9% in [9]. The growth in [6] is -6.82% (active); in assay [7], 67.8%.

Take `O=C1/C(=C/c2cccc(Cl)c2)CCc2ccccc21`: the growth in assay [2] is 98.5%; in assay [3], 105%; in [4] it was 107%; in assay [5], 72.6%; in assay [9], 90.2%; in assay [6], 94.8%. The growth in [7] was 111%.

On to `CCCCCCCCCCN1CCC(N2CCCCC2)CC1`, for which the growth in assay [2] is 69.5%; in [3], -64.7% (active); in assay [4], -37.9% (active); in assay [5], -12.4% (active); in assay [8], -59.7% (active); in assay [6] it was -93.1% (active). For the same molecule, the growth in [7] was -85.7% (active).

Consider `CCN1CC2=C(Nc3nc(SC)[nH]c(=O)c3C2c2cc(OC)c(OC)c(OC)c2)/C(=C/c2cc(OC)c(OC)c(OC)c2)C1` (stereo not drawn), for which the growth in assay [2] was 98.5%; in [10], 95.2%; in [3], 104%; in [4], 106%; in [5], 81.6%; in assay [8], 81.2%. Moreover, the growth in [6] was 96.9%; in assay [7], 113%.

With `COC(=O)C1(NC(=O)CNC(=O)OCc2ccccc2)CCCC1`, the growth was 99.1% in assay [2]; 113% in assay [10]; 111% in assay [3]; 111% in assay [4]; 95.3% in assay [9]; 95.3% in [6]. The growth in assay [7] was 125%.

For `Clc1ccc2[nH]cc(-c3cncn3CCc3ccccc3)c2c1`, the growth in [2] was 47.9%; in [10], 65.5%; in [3], 50.8%; in assay [4], 68.5%; in assay [5], 28%; in assay [9] it was 59.7%. The figures for the growth in assay [6] and in assay [7] were 62.9% and 44.3%, respectively.

`CC1CC=CCC1C1OCC(C)(C)CO1` (stereo not drawn): the growth in assay [2] is 99.9%; in [10], 105%; in assay [3], 89.3%; in assay [4], 109%; in assay [9], 96.7%; in assay [6], 97.6%. For the same molecule, the growth in assay [7] was 111%.

`COc1ccc(CNC(=O)c2c(C)n([O-])c3ccccc3[n+]2=O)cc1`: the growth in assay [2] was 102%; in assay [10] it was 144%; in assay [3], 94.3%; in assay [4] it was 112%; in assay [8] it was -15.1% (active); in assay [6], 101%. Further, the growth in [7] was 122%.

For `Fc1ccccc1C1c2ccccc2-c2nccn21` (stereo not drawn), the growth in [2] was 88.1%; in assay [10] it was 96.2%; in [3] it was 98.4%; in [4], 110%; in assay [5] it was 61.8%; in assay [9] it was 94.9%. Also, the values for the growth in [6] and in [7] were 89.7% and 111%, respectively.

Take `O=c1ncc(-c2ccc(C(F)(F)F)cc2)c(NC2CCCCCC2)[nH]1`: the growth is 71.5% in assay [2]; 90.9% in assay [10]; 64% in [3]; 55.1% in [4]; -2.61% (active) in assay [5]; 76.7% in assay [6]. Besides, in assay [7], the growth was 46.2%.

In the case of `CC(=O)Nc1ccc(C(=O)COc2cccc(/C=C3\CCc4ccccc4C3=O)c2)cc1`, the growth in assay [2] was 70.7%; in assay [10], 105%; in [4], 97.1%; in assay [5] it was 70.8%; in assay [8], 63.1%; in assay [6], 92.9%. In addition, the growth in assay [7] is 130%.

In the case of `O=C(N/N=C/c1ccc(Cl)cc1Cl)c1ccccc1Nc1cccc(C(F)(F)F)c1`, the growth in [2] was 50%; in [10], 86.2%; in assay [3] it was 57.9%; in assay [4], 104%; in assay [5] it was -0.368% (active); in [8], 67%. The growth was 74.9% in [6] and 109% in [7].

As to `CCSc1nc(-c2ccco2)n2nc(-c3ccco3)cc2n1`, the growth was 90.7% in assay [2]; 117% in assay [10]; 100% in assay [3]; 92.1% in [4]; 89.6% in [5]; 101% in assay [8]. In addition, the growth in [6] was 111%; in assay [7], 114%.

On to `CCOC(=O)c1cc2oc(/C=C/c3cc(=O)c4cc(Cl)ccc4o3)cc2[nH]1`, for which the growth in assay [2] is 76.9%; in [10], 108%; in [3] it was 99.6%; in assay [4] it was 88.9%; in assay [5] it was -17.9% (active); in assay [9], 99%. Also, the growth was 97.7% in [6] and 93.9% in assay [7].

Take `COc1cc(C2CC(C3C(=O)N(C)C(=O)N(C)C3=O)=NN2c2cc(Cl)cc(Cl)c2)cc(OC)c1OC` (stereo not drawn): the growth was 85% in assay [2]; 89.7% in assay [3]; 94.5% in assay [4]; 88.5% in assay [5]; 78.2% in [9]; 99.6% in assay [6]. For the same molecule, the growth in [7] was 99.7%.

Turning to `CC[N+](CCCCCCCCCC[N+](CC)(c1ccccn1)c1ccccn1)(c1ccccn1)c1ccccn1`, the growth in [2] is 33.2%; in [10] it was -15.8% (active); in [3], 10.7%; in assay [4] it was 0.887% (active); in assay [5], -22.5% (active); in assay [9], 1.29% (active). Besides, the growth was 34.5% in assay [6] and -80% (active) in [7].

`O=C(COc1ccc(/C=C2\Cc3ccccc3C2=O)cc1)c1ccc(Cl)cc1`: the growth in assay [2] was 97.5%; in assay [10], 123%; in assay [3], 101%; in [4], 101%; in [5], 90.7%; in assay [9], 99.6%. Also, the figures for the growth in assay [6] and in assay [7] were 102% and 117%, respectively.
